# Data published in PubChem BioAssay (NCI).
# The panel holds about 83,000 compounds, 20% with a hit somewhere; the sample as a whole holds those more often.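 Values shown are percent growth following 48 h exposure of cells in 96-well plates to a single concentration of compound; below 10 was considered active.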 Values without a mark were called inactive. Active and inactive are the calls of the source.
# Test system: MDA-MB-468 breast
# Experiment: NCI-60 one-dose screen, 48 h (100 = growth as untreated, 0 = no growth, -100 = all killed)
# Details: 10 µM unless noted
row,Structure (SMILES),growth
1,O=C(Nc1cccc(Cl)c1)Oc1c(Cl)c(Cl)c(Cl)c(Cl)c1Cl,110%
2,Fc1ccc(Nc2nc3nonc3nc2Nc2ccc(I)cc2)cc1,-14.7% (active)
3,COc1cc(/C=C/C(=O)N2CCN(C(=O)/C=C/c3ccccc3)CC2)cc(OC)c1OC,107%
4,COc1cc(-c2nn(-c3ccc(Br)cc3)cc2C(=O)O)ccc1O,103%
5,O=C1/C(=C\c2ccc(Br)o2)SC(=S)N1CCc1ccc(O)cc1,28.2%
6,CCCCCCCCCCCCC1CCC/C=C\CCC(=O)O1 (stereo not given),100%
7,C=C(C)[C@@H]1CC[C@]2(COCCCNCCCN)CC[C@]3(C)[C@H](CC[C@@H]4[C@@]5(C)CC[C@H](OCCCN)C(C)(C)[C@@H]5CC[C@]43C)[C@@H]12,-67.8% (active)
8,CC(C)N(CCOC(=O)Nc1ccccc1Cl)C(C)C,104%
9,CS(=O)(=O)Nc1cccc(-c2ccc3ncnc(Nc4cncc(Cl)c4)c3c2)c1,-39.5% (active)
10,COc1ccc(CN2C(=O)/C(=C/c3nc(CO)cs3)SC2=S)cc1,31.7%
11,Cc1cc(C)n(Nc2nc3ccccc3[nH]c2=O)c(=O)c1C#N,90.8%
12,O=[N+]([O-])c1ccccc1S(=O)c1ccccc1[N+](=O)[O-],40.1%
13,CCC(C)NCc1ccccc1 (stereo not given),100%
14,COC(=O)c1nc(-c2ccccc2)oc1S(=O)(=O)Cc1ccccc1,59.3%
15,O=C(N/N=C/c1cccnc1)c1ccccc1Nc1cccc(C(F)(F)F)c1,74.5%
16,CCCn1cnc2c(c1=N)C(c1ccc(Cl)cc1)c1sc3c(F)cccc3c1O2 (stereo not given),42.4%
17,COc1cc(/C=C/C(=O)c2ccc(Cl)cc2)ccc1Oc1nc(NCCO)nc(N2CCOCC2)n1,91.5%
18,CCCCCCCCCCCCCCCCCC[n+]1ccc2c(C)c3c(c(C)c2c1)c1cc(O)ccc1n3CC,-18.3% (active)
19,COc1cc2nc(Cl)nc(Nc3cccc(C(=O)/C=C/c4ccc(Cl)cc4)c3)c2cc1OC,63.8%
20,COC(=O)CNc1nc(N(C)O)nc(N(C)O)n1,30.6%

row,Structure (SMILES),growth
1,CCCCN(CCCC)CCC(C)(O)c1cc2ccccc2c2ccccc12 (stereo not given),107%
2,CC(=O)OCC(=O)C1CCC=CC1OC(C)=O (stereo not given),85.6%
3,COC1C(O)CC(OC2CC(OC3CC(O[C@@H]4C(=O)c5c(cc6cc(OC7CC(OC8CC(O)C(O)C(C)O8)C(O)C(C)O7)c(C)c(O)c6c5O)CC4[C@H](OC)C(=O)O)OC(C)C3O)OC(C)C2O)OC1C (stereo not given in full),15.8%
4,N#Cc1nc(-c2ccccc2)oc1S(=O)(=O)N1CCOCC1,71.2%
5,CN1CCN(c2nc(-c3ccncc3)nc3sc4c(c23)CCCCCC4)CC1,62.7%
6,COc1cccc(-c2nn(-c3ccccc3)cc2-c2ccnc(NCCCNC(=O)Nc3ccc(Cl)c(Cl)c3)c2)c1,-42.9% (active)
7,COc1ccc(C(=O)Nc2ncc(Cc3ccc(F)cc3)s2)cc1,22.4%
8,Cc1c(O)c(=O)n(-c2ccccc2)n1C,105%
9,C/C(O)=C(/C=N/C(=S)Nc1ccccc1)C(=O)Nc1ccccc1C,99.7%
10,C/C=C/C1OCC(CC)C(CCC)O1 (stereo not given),122%
11,N=C(N)c1ccc(-c2ccc(-c3cncc4ccccc34)s2)cc1F,-90.6% (active)
12,O=C(CN1C(=O)/C(=C/c2ccccc2)SC1=S)N1CCOCC1,82.4%
13,COc1cc(/C=C2\C(=O)N(CCCCn3c4ccccc4c(=O)c4ccccc43)c3ccccc32)cc(OC)c1O,46.2%
14,CC(=O)OCCO,98.6%
15,Cc1cc(C)c2sc(=O)n(Cc3nnc(SCCC(=O)O)o3)c2n1,110%
16,COc1ccc(/C=C\c2cc(OC)c(OC)c(OC)c2)c(NS(=O)(=O)c2ccc(C(C)(C)C)cc2)c1O,38.9%
17,CC12O[C@H](C[C@@H](OC(=O)CCC(=O)O)[C@H]1O)n1c3ccccc3c3c4c(c5c6ccccc6n2c5c31)C(=O)NC4=O,25.9%
18,COc1ccc(/C(C#N)=C/c2cccc(OC)c2OC)cc1,-19.3% (active)
19,Cc1cc(C(NC(=O)CCCCCNc2cccc3c2C(=O)N(C2CCC(=O)NC2=O)C3=O)c2cccnc2)c(O)c2ncccc12 (stereo not given),-8.72% (active)
20,O=C1NC(c2ccc(F)cc2)N=C2C(c3ccccc3)=NOC12 (stereo not given),103%
